# Values joined by “and” are separate entries in the source; they are usually repeats but may differ in a detail not shown here. Identical values can stand only once. Records with an inconclusive call do not appear. A structure can be active in one record and inactive in another. Active and inactive are the calls of the source.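 How the source made its calls, unless noted: active means normalized viability below 100% at a tested concentration; inactive means the rest.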
# Columns and labels:
# [1] = growth inhibition of DIPG glioma cells, dose response, cell-based, SU-DIPG-XVII, MIPE5.0, CellTiter-Glo, qHTS (AID 1347060; cut-off not given, nearly all actives have AC50 up to about 26 µM;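 further: cells exposed to compound for 48 hours before viability readout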); conditions: SU-DIPG-XVII viability, CellTiter-Glo ATP luminescence
# [2] = growth inhibition of DIPG glioma cells, dose response, cell-based, JHH-DIPG-1, MIPE4.0, CellTiter-Glo, qHTS (AID 1347062; cut-off not given, nearly all actives have AC50 up to about 27 µM;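 further: cells exposed to compound for two days before readout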); conditions: JHH-DIPG-1 viability, CellTiter-Glo ATP luminescence
# [3] = growth inhibition of DIPG glioma cells, dose response, cell-based, SU-DIPG-IV, MIPE4.0, CellTiter-Glo, qHTS (AID 1347063; cut-off not given, nearly all actives have AC50 up to about 30 µM;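 further: compound exposure lasted 48 hours before the viability readout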); conditions: SU-DIPG-IV viability, CellTiter-Glo ATP luminescence
# [4] = growth inhibition of DIPG glioma cells, dose response, cell-based, SU-DIPG-XIII, MIPE5.0, CellTiter-Glo, qHTS (AID 1347064; cut-off not given, nearly all actives have AC50 up to about 23 µM;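 further: cells exposed to compound for 48 hours before the viability read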); conditions: SU-DIPG-XIII viability, CellTiter-Glo ATP luminescence
# [5] = viability loss in pontine glioma line – cell-based, SU-DIPG-XXV, MIPE5.0, CellTiter-Glo, qHTS, dose response (AID 1347065; cut-off not given, nearly all actives have AC50 up to about 26 µM;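 further: cells exposed to compound for 48 hours before ATP readout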); conditions: CellTiter-Glo ATP luminescence
# [6] = JHH-DIPG-1 glioma cell viability, MIPE5.0 library, CellTiter-Glo luminescence, qHTS (AID 1347067; cut-off not given, nearly all actives have AC50 up to about 26 µM;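 further: cells exposed to compound for 48 hours before readout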); conditions: JHH-DIPG-1 glioma viability, CellTiter-Glo ATP luminescence
# [7] = modifiers of HSF1 nuclear foci, imaging, Selleck Cancer Library (AID 1347162; in the data active means plate-normalised HSF1 focus index below about 0.46); conditions: human cells, at 10 µM; SSMD: measured here: HSF1 foci SSMD mean; cell count: measured here: cell number; plate-normalised HSF1 focus index: stronger effect = lower value
# [8] = LFS_MB_P medulloblastoma growth inhibition, cell-based, chromothripsis tumors, cisplatin or BGB combos (AID 1671449; in the data active means inhibition above about 80%;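 further: cells exposed for 96 hours; 0% = vehicle DMSO and 100% = killing by high DMSO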); conditions: LFS_MB_P medulloblastoma cells
# [9] = HDN33 neuroblastoma growth inhibition, cell-based, chromothripsis tumors, cisplatin or BGB combos (AID 1671450; in the data active means inhibition above about 80%;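 further: cells exposed to compound for four days; 0% = vehicle DMSO and 100% = cell killing by high DMSO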); conditions: HDN33 neuroblastoma cells, stronger effect = higher value
# [10] = ICB984 medulloblastoma cell growth inhibition, synergistic combos for chromothripsis tumors, cisplatin or BGB combos (AID 1671451; call rule not given here;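 further: cells exposed for 96 hours before readout; 0% = vehicle DMSO and 100% = killing by high DMSO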); conditions: ICB984 medulloblastoma cells, drug combinations, stronger effect = higher value
# [11] = HTB85 osteosarcoma cell growth inhibition, synergistic combos for chromothripsis tumors, BGB or cisplatin IC20 combos (AID 1671453; in the data active means inhibition above about 80%;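 further: cells exposed for 96 hours before readout; 0% = vehicle DMSO and 100% = high DMSO killing control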); conditions: HTB85 osteosarcoma cells, drug combinations, stronger effect = higher value
# [12] = MDA-MB-436 breast carcinoma cell growth inhibition, synergistic combos for chromothripsis tumors, BGB or cisplatin combos (AID 1671458; call rule not given here;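 further: cells exposed for 96 hours; 0% = vehicle DMSO and 100% = killing by high DMSO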); conditions: MDA-MB-436 breast carcinoma growth inhibition, drug combinations, stronger effect = higher value
# [13] = growth inhibition of BT084 medulloblastoma cells, cell-based, ICGC_MB145, cisplatin and BGB IC40 combos (AID 1671461; in the data active means inhibition above about 80%;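 further: cells exposed to drugs for 96 hours; 0% = vehicle DMSO and 100% = high DMSO full killing control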); conditions: drug combinations, stronger effect = higher value
# [14] = growth inhibition of RCMB18 medulloblastoma cells, cell-based, cisplatin and BGB IC40 combos (AID 1671462; in the data active means inhibition above about 80%;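 further: cells exposed to compound for four days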); conditions: stronger effect = higher value
# [15] = SU-DIPG-XXV glioma cell viability, MIPE5.0 library, qHTS (AID 1347068; cut-off not given, nearly all actives have IC50 up to about 30 µM;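 further: cells exposed to compound for 48 hours before viability readout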)
# [16] = sensitizers of A549 cells to miR-34 induction, primary screen, imaging, A549 dox-inducible miR-34, nuclei and caspase counts (AID 1347080;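 active means compounds whose cell count with miR-34 switched on is under 0.7 times the count with it off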); conditions: A549 miR-34 inducible, Hoechst nuclei count, 48 h
# [17] = survival rescue of mitochondrial mutant cells in low glucose, primary screen, MELAS cybrids, Rieske KO mouse fibroblasts, CellTiter-Glo (AID 1508586;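 active means mean z-score across replicates of 1.96 or higher in either the MELAS or the Rieske mutant cell line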;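 further: z relative to plate mean and SD of compound and empty wells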)
# [18] = ovarian cancer cell viability with rucaparib, profiling panel, oncology-focused library, rucaparib conditional (AID 1508598); conditions: patient-derived ovarian cancer cells, CellTiter-Glo viability, 144 h, stronger effect = lower value
smiles,measurement,setting,value
Cc1[nH]c2ccccc2c1CCNCc1ccc(/C=C/C(=O)NO)cc1,AC50,[1],1180 nM (active)
same,AC50,[2],132 nM (active)
same,AC50,[3],332 nM (active)
same,AC50,[4],166 nM (active)
same,AC50,[5],148 nM (active)
same,AC50,[6],166 nM (active)
same,SSMD,[7],-3.12
same,cell count,[7],7220
same,plate-normalised HSF1 focus index,[7],0.803 (inactive)
same,inhibition,"[8]; at 0.5 µM, stronger effect = higher value",42% (inactive) and 87.2% (active)
same,inhibition,"[8]; measured here: combination with BGB IC20, at 0.005 µM",-5.26% and -19.1%
same,inhibition,"[8]; measured here: combination with BGB IC40, at 0.005 µM",-17.3% and -29%
same,inhibition,"[8]; measured here: combination with BGB IC40, at 0.05 µM",-6.97% and -48.6%
same,inhibition,"[8]; measured here: combination with cisplatin, at 0.5 µM, stronger effect = higher value",84.3% and 119%
same,inhibition,"[8]; measured here: combination with cisplatin, at 5 µM, stronger effect = higher value",120% and 116%
same,inhibition,"[9]; BGB combo, at 5 µM",99.9% and 99.7%
same,inhibition,[9]; at 0.5 µM,99.7% (active) and 60.8% (inactive)
same,inhibition,"[9]; cisplatin combo, at 5 µM",99.9% and 100%
same,inhibition,"[9]; measured here: with BGB IC20 combination, at 0.5 µM",99.5% and 57.1%
same,inhibition,"[9]; measured here: with cisplatin IC20 combination, at 0.5 µM",99.8% and 58.2%
same,inhibition,"[9]; single agent, at 5 µM",99.9%
same,inhibition,"[10]; BGB IC20 combo, at 0.005 µM",86.9% and 15.5%
same,inhibition,"[10]; BGB IC40 combo, at 0.005 µM",98.3% and 28.4%
same,inhibition,"[10]; BGB IC40 combo, at 0.05 µM",99.9% and 97.7%
same,inhibition,[10]; at 0.5 µM,-9.68% (inactive) and -7.76% (inactive)
same,inhibition,"[10]; cisplatin combo, at 0.05 µM",99.9% and 97.7%
same,inhibition,"[10]; cisplatin combo, at 0.5 µM",-13.7% and 4.07%
same,inhibition,"[10]; cisplatin combo, at 5 µM",25.1% and -22.1%
same,inhibition,"[10]; measured here: 5 uM single agent, at 5 µM",26.1% and 8.36%
same,inhibition,[11]; at 0.5 µM,99.9% (active) and 73.4% (inactive)
same,inhibition,"[11]; measured here: with BGB IC20, at 0.5 µM",100% and 62.5%
same,inhibition,"[11]; measured here: with BGB IC20, at 5 µM",99.9% and 99.8%
same,inhibition,"[11]; measured here: with cisplatin IC20, at 0.5 µM",100% and 90.3%
same,inhibition,"[11]; measured here: with cisplatin IC20, at 5 µM",100%
same,inhibition,"[11]; single agent, at 5 µM",99.9% and 100%
same,inhibition,[12]; at 0.5 µM,68.6% (inactive) and 35.2% (inactive)
same,inhibition,"[12]; measured here: BGB combination, at 0.5 µM",60.4% and 26.7%
same,inhibition,"[12]; measured here: BGB combination, at 5 µM",70.3% and 56.2%
same,inhibition,"[12]; measured here: cisplatin combination, at 0.5 µM",66.3% and 33.8%
same,inhibition,"[12]; measured here: cisplatin combination, at 5 µM",80.8% and 74.3%
same,inhibition,[13]; at 0.5 µM,90.4% (active) and 65.9% (inactive)
same,inhibition,"[13]; cisplatin combination, at 0.5 µM",101% and 78.2%
same,inhibition,"[13]; cisplatin combination, at 5 µM",102% and 105%
same,inhibition,"[13]; measured here: BGB IC40 combination 0.05 uM, at 0.05 µM",52.7% and 3.36%
same,inhibition,"[13]; single agent, at 5 µM",109% and 106%
same,inhibition,[14]; at 0.5 µM,91% (active) and 38.1% (inactive)
same,inhibition,"[14]; cisplatin combo, at 5 µM",99% and 97.8%
same,inhibition,"[14]; measured here: BGB IC40 combination, at 0.05 µM",28.7% and -11.4%
same,inhibition,"[14]; measured here: combination with cisplatin, at 0.5 µM",95.9% and 50.4%
same,inhibition,"[14]; single agent, at 5 µM",97.1% and 93.2%
CC(C)(C)c1cnc(CSc2cnc(NC(=O)C3CCNCC3)s2)o1,AC50,[1],118 nM (active)
same,AC50,[2],166 nM (active)
same,AC50,[3],264 nM (active)
same,AC50,[4],833 nM (active)
same,AC50,[5],742 nM (active)
same,AC50,[6],1180 nM (active)
same,IC50,[15],934 nM (active)
same,fold change,"[16]; stronger effect = lower value, cell number ratio, induced over uninduced",0.966 (inactive)
same,fold change,[16]; measured here: relative caspase fold change +Dox/-Dox,1.56
same,cell count,"[16]; measured here: total cells with miR-34 induction, stronger effect = lower value",1470
same,cell count,[16]; measured here: total cells without miR-34 induction,1520
same,SSMD,[7],0.418
same,cell count,[7],7130
same,plate-normalised HSF1 focus index,[7],1.03 (inactive)
same,z-score,"[17]; MELAS cybrid survival, CellTiter-Glo 48 h, stronger effect = higher value",0.429 (inactive)
same,z-score,"[17]; Rieske KO mouse fibroblast survival, CellTiter-Glo 72 h",-1.89
same,viability,"[18]; at 0.000305 µM, OCI-C5x cells, with rucaparib 10 µM, 100% = cells with rucaparib alone",114% (inactive)
same,viability,"[18]; at 0.000305 µM, OCI-C5x cells, without rucaparib",105% (inactive)
same,viability,"[18]; at 0.000305 µM, OCI-P5x cells, with rucaparib 20 µM, 100% = cells with rucaparib alone",112% (inactive)
same,viability,"[18]; at 0.000305 µM, OCI-P5x cells, without rucaparib",111% (inactive)
same,viability,"[18]; at 0.00122 µM, OCI-C5x cells, with rucaparib 10 µM, 100% = cells with rucaparib alone",108% (inactive)
same,viability,"[18]; at 0.00122 µM, OCI-C5x cells, without rucaparib",104% (inactive)
same,viability,"[18]; at 0.00122 µM, OCI-P5x cells, with rucaparib 20 µM, 100% = cells with rucaparib alone",103% (inactive)
same,viability,"[18]; at 0.00122 µM, OCI-P5x cells, without rucaparib",106% (inactive)
same,viability,"[18]; at 0.00488 µM, OCI-C5x cells, with rucaparib 10 µM, 100% = cells with rucaparib alone",100% (active)
same,viability,"[18]; at 0.00488 µM, OCI-C5x cells, without rucaparib",103% (inactive)
same,viability,"[18]; at 0.00488 µM, OCI-P5x cells, with rucaparib 20 µM, 100% = cells with rucaparib alone",110% (inactive)
same,viability,"[18]; at 0.00488 µM, OCI-P5x cells, without rucaparib",104% (inactive)
same,viability,"[18]; at 0.0195 µM, OCI-C5x cells, with rucaparib 10 µM, 100% = cells with rucaparib alone",108% (inactive)
same,viability,"[18]; at 0.0195 µM, OCI-C5x cells, without rucaparib",98.5% (active)
same,viability,"[18]; at 0.0195 µM, OCI-P5x cells, with rucaparib 20 µM, 100% = cells with rucaparib alone",105% (inactive)
same,viability,"[18]; at 0.0195 µM, OCI-P5x cells, without rucaparib",110% (inactive)
same,viability,"[18]; at 0.0781 µM, OCI-C5x cells, with rucaparib 10 µM, 100% = cells with rucaparib alone",108% (inactive)
same,viability,"[18]; at 0.0781 µM, OCI-C5x cells, without rucaparib",100% (active)
same,viability,"[18]; at 0.0781 µM, OCI-P5x cells, with rucaparib 20 µM, 100% = cells with rucaparib alone",101% (inactive)
same,viability,"[18]; at 0.0781 µM, OCI-P5x cells, without rucaparib",104% (inactive)
same,viability,"[18]; at 0.313 µM, OCI-C5x cells, with rucaparib 10 µM, 100% = cells with rucaparib alone",94.4% (active)
same,viability,"[18]; at 0.313 µM, OCI-C5x cells, without rucaparib",97% (active)
same,viability,"[18]; at 0.313 µM, OCI-P5x cells, with rucaparib 20 µM, 100% = cells with rucaparib alone",95.6% (active)
same,viability,"[18]; at 0.313 µM, OCI-P5x cells, without rucaparib",85.8% (active)
same,viability,"[18]; at 1.25 µM, OCI-C5x cells, with rucaparib 10 µM, 100% = cells with rucaparib alone",9.76% (active)
same,viability,"[18]; at 1.25 µM, OCI-C5x cells, without rucaparib",9.99% (active)
same,viability,"[18]; at 1.25 µM, OCI-P5x cells, with rucaparib 20 µM, 100% = cells with rucaparib alone",22.5% (active)
same,viability,"[18]; at 1.25 µM, OCI-P5x cells, without rucaparib",14% (active)
same,viability,"[18]; at 5 µM, OCI-C5x cells, with rucaparib 10 µM, 100% = cells with rucaparib alone",12% (active)
same,viability,"[18]; at 5 µM, OCI-C5x cells, without rucaparib",10.8% (active)
same,viability,"[18]; at 5 µM, OCI-P5x cells, with rucaparib 20 µM, 100% = cells with rucaparib alone",20.3% (active)
same,viability,"[18]; at 5 µM, OCI-P5x cells, without rucaparib",11% (active)

# Reference: PubChem BioAssay
